For 94 compounds, Potency results are on record in PubChem BioAssay AID686978 (National Center for Advancing Translational Sciences (NCATS), 2013).

In all, about 420,000 compounds went through this assay and about 64,000 (15%) were called active. Another 27% or so got no clear call; they are omitted. Calls come from the whole dose curve; as a rule, active = well fitted inhibition curve with a large enough effect; inconclusive = small, poorly fitted or top-dose-only effect; inactive = flat fitted curve, though single readings scatter. The list is a sample of the results. Entries that show only a call come without a potency.
Potency is the fitted concentration of half-maximal effect.

The test is described as follows: qHTS for Inhibitors of human tyrosyl-DNA phosphodiesterase 1 (TDP1): qHTS in cells in absence of CPT. Note: nearly all actives have a fitted effect of over 55% in size. Particulars: DT40 Tdp1-/- hTDP1 cells, no CPT, ATP luminescence, 48 h; activity change, negative = growth inhibition: at 46.2 µM (top of the series). Summed up:
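Chicken DT40 Tdp1-/- cells complemented with human TDP1, screened without camptothecin (DMSO vehicle only), 400 cells/well. Compounds pin-transferred, cells incubated at 37 °C for at least 48 hr. Growth read as ATP-dependent luminescence (CellTiter-Glo, 30 min at RT).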
In the case of `CC(C)OC(=O)Cn1nc(C(F)(F)F)c2c1CCCC2`, the Potency result is “inactive”.

Regarding `O=C(CSc1nc2ccc(Nc3nc(N4CCOCC4)nc(N4CCOCC4)n3)cc2s1)NCc1ccco1`, the Potency is 13 µM (active). Then `CCn1c(SCC(=O)Nc2cccc(F)c2)nnc1-c1cc2cc(Br)ccc2o1`, with “inactive”; and `CCOc1cccc(C(=O)Nc2nnc(-c3cccs3)s2)c1`, with “inactive”; and `O=C1CCC(=O)N1CCOP1(=O)COc2ccccc2OC1`, with “inactive”.

In the case of `O=C(COC(=O)c1ccco1)Nc1ccc(Cl)cn1`, the Potency result is “inactive”. Regarding `CC[C@H](C)C(=O)N[C@H]1CCCN1C(=O)/C=C/c1ccccc1`, the Potency result is “inactive”.

On to `COc1ccc2c(c1)CCc1cnc(-n3ncc(C(=O)NCCN4CCOCC4)c3C)nc1-2`, for which the Potency entry is “inactive”.

As to `O=C(/C=C/c1ccc(Cl)c([N+](=O)[O-])c1)c1ccc(O)cc1`, the Potency was 4.61 µM (active). Consider `O=C(NCc1cccs1)c1ccc(Br)o1`, for which the Potency result is “inactive”. On to `CCOC(=O)c1sc(=S)n(-c2cccc(OC)c2)c1N`, for which the Potency was 11.2 µM (active). Turning to `CC(=O)N/C(=C/c1ccc(OC(F)F)cc1)C(=O)O`, the Potency result was “inactive”.

For the compound `O=C(COC(=O)COc1ccccc1F)Nc1cccc(S(=O)(=O)N2CCCCC2)c1`, the Potency entry is “inactive”.

Consider `COc1ccc(C(=O)NC2=NCCS2)c(OC)c1`, for which the Potency result was “inactive”.

Consider `COC(=O)c1c(NC(=O)c2ccccc2F)sc2c1C(C(=O)OC)CC2` (centres undefined), for which the Potency is 11.6 µM (active). With `Cc1oc2ccc(O)c(CN3CCCCC3)c2c1C(=O)Nc1cccc(C(F)(F)F)c1` the figure was 23.1 µM (active); with `Cc1cccc(/C=N/NC(=O)CNc2cccc3ccccc23)n1`, 13 µM (active).

Take `CCC(C)C(=O)Nc1cc([N+](=O)[O-])ccc1Cl` (centres undefined): the Potency result was “inactive”.

Consider `CCCNC(=O)c1c(N)n(-c2ccc(S(N)(=O)=O)cc2)c2nc3ccccc3nc12`, for which the Potency result is “inactive”. Regarding `O=C1NC[C@H](CCCCN2C[C@H](Cc3ccc(O)cc3)N(CC3CCCCC3)C(=O)C2=O)N(CCc2ccccc2)C1=O`, the Potency result is “inactive”.

On to `Cc1cc(C)c(/C=C2\C(=O)Nc3ccccc32)[nH]1`, for which the Potency entry is “inactive”. Then `COC(c1ccccc1)c1nnc(CCC(=O)N2CCN(CCOc3ccccc3)CC2)o1` (centres undefined), with “inactive”. With `CCOc1nc(NCCN2CCOCC2)nc(Nc2ccc(C)cc2)n1` the entry was “inactive”; with `CCS(=O)(=O)N1CCC(C(=O)N2CCN(c3ccccc3)CC2)CC1`, “inactive”. Turning to `CCC(=O)N1CCc2cc(Br)c(S(=O)(=O)NCCN3CCCCC3CC)cc21` (centres undefined), the Potency result is “inactive”. Then `O=C(Nc1ccccc1Cl)/C(Cl)=C(\Cl)S(=O)c1ccccc1` (centres undefined), with 0.206 µM (active). With `COC(C(=O)NCc1ccccc1C)c1ccccc1` (centres undefined) the entry was “inactive”.

Consider `O=c1oc(-c2ccco2)nc2sc3c(c12)CCCCC3`, for which the Potency result is “inactive”.

In the case of `CS(=O)(=O)c1ccc2nc(NC(=O)C3C4C=CC(C4)C3C(=O)O)sc2c1` (centres undefined), the Potency result is “inactive”. `CCCCN1C(=S)NC[C@@H]1C(C)CC` (some centres undefined): the Potency result is “inactive”. Then `N#C/C(=C/c1ccc(-c2ccccc2[N+](=O)[O-])o1)C(=O)NCCN1CCCCC1`, with “inactive”. Then `COc1ccccc1C(=O)NN1C(=O)C2C3C=CC(O3)C2C1=O` (centres undefined), with “inactive”; and `C/C(=N/OC(=O)c1ccc(Br)cc1)c1ccc(C)cc1`, with “inactive”; and `C[C@H](CO)N1C[C@H](C)[C@@H](CN(C)C(=O)C2CCCCC2)OCc2cnnn2CCCC1=O`, with “inactive”. Take `C(=N\N1CCN(c2ccccn2)CC1)/C1=C(N2CCOCC2)C(=C/c2ccccc2)/CC1`: the Potency is 16.4 µM (active). With `O=C(CNC(=O)c1ccc(F)cc1)c1ccccc1` the entry was “inactive”; with `O=C(COc1coc(CN2CCN(c3ccccc3F)CC2)cc1=O)N1CCc2ccccc21`, “inactive”; with `Cc1ccnc(NC(=O)CCNS(=O)(=O)c2ccc(C)c(C)c2)c1`, “inactive”. Then `O=C(Nc1cccc([N+](=O)[O-])c1)Nn1cnnc1`, with “inactive”. Then `Fc1ccc2cnc(-c3ccccc3)cc2c1`, with “inactive”.

With `Cc1cc(NC(=O)c2ccc(F)cc2)ccc1NC(=O)c1ccco1`, the Potency entry was “inactive”. Then `O=C(O/N=C(/c1ccccc1)c1ccncc1)c1ccccc1[N+](=O)[O-]`, with “inactive”; and `O=C1c2ccccc2C(Nc2ccc3c(c2)OCCO3)N1Cc1ccco1` (centres undefined), with 14.6 µM (active).

Take `Cc1oc(-c2cccc(NC(=O)c3ccccc3)c2)nc1CNC(=O)c1cnc2ccccn2c1=O`: the Potency entry was “inactive”. In the case of `C=CCNC(=O)c1ccc2nc(-c3ccco3)c(-c3ccco3)nc2c1`, the Potency was 11.2 µM (active). Then `Cc1ccc(CNC(=O)c2ccccc2CCc2ccccc2)cc1`, with “inactive”; and `Cc1ccc(NC(=O)/C(=C\c2ccccc2)NC(=O)c2ccco2)cc1`, with “inactive”; and `CCOc1ccc(C(=O)COC(=O)c2ccc(-n3cnnn3)cc2)cc1`, with “inactive”. `COc1ccc(-c2cc(C(F)(F)F)n3nc(-c4ccccc4)cc3n2)cc1OC`: the Potency is 16.4 µM (active). With `O=C(Cc1ccccc1F)NC1CCSc2ccccc21` (centres undefined) the entry was “inactive”. Then `c1ccc(-c2nnc3n2NC(c2ccc4c(c2)OCO4)S3)cc1` (centres undefined), with “inactive”; and `C=CCOc1c2ccc(C(=O)N(CC)c3ccc(OC)cc3)cc2nn1C`, with “inactive”.

Take `CC(C)CCNC(=O)CC1C(=O)N(Cc2ccccc2)C(C)c2nc3ccccc3n21` (centres undefined): the Potency entry was “inactive”.

`COc1ccc(-c2nc3sc(CCNS(=O)(=O)c4ccc(F)c(C)c4)c(C)n3n2)cc1`: the Potency was 20.6 µM (active).

Turning to `Cc1nc2ccccc2cc1OCc1ccc(F)cc1`, the Potency is 11.6 µM (active).

With `O=C(CN1C(=O)/C(=C\c2ccc(C(F)(F)F)cc2)Sc2ccccc21)NCc1ccco1`, the Potency is 13 µM (active). With `c1ccc(-c2ccnc3nc(-n4cccc4)nn23)cc1` the entry was “inactive”; with `Cc1cccc(C)c1NC(=O)CNC(=O)C1CCCC1`, “inactive”. Then `O=C(CSc1nnc(-c2cnccn2)n1Cc1ccco1)c1ccc(Cl)c(Cl)c1`, with “inactive”; and `CC1(c2nnc(Cc3ccccc3)o2)CC(c2ccccc2F)=NO1` (centres undefined), with “inactive”; and `Nc1nc(SCCOc2ccccc2)n[nH]1`, with “inactive”.

For `O=C(Nc1ccc(-c2ccc3nncn3n2)cc1)C1CCCCC1`, the Potency was 16.4 µM (active). Then `O=C(CCC(=O)c1ccccc1)NCc1cccc(C(F)(F)F)c1`, with “inactive”; and `C=CCOc1c(CNn2cn[nH]c2=S)cccc1OC`, with “inactive”. Then `CS(=O)(=O)Nc1ccccc1C(=O)OCC(=O)NC1CC1`, with “inactive”; and `Cc1cc(C)cc(NS(=O)(=O)c2ccc3[nH]cc(C(=O)N4CCCCC4)c(=O)c3c2)c1`, with “inactive”; and `c1cc(-c2nn[nH]n2)ccc1CN1CCCCC1`, with “inactive”. With `NC(=O)C1(Nc2ccc(-c3ccccc3)cc2)CCCC1` the entry was “inactive”; with `CN(Cc1cccnc1)C(=O)c1cc(COc2ccc3ncccc3c2)on1`, 8.2 µM (active); with `COc1ccc(C2CC(c3cccs3)=NN2C(=O)CSc2nncs2)cc1OC` (centres undefined), “inactive”. Take `O=C(NCc1cccnc1)c1cc(C2CCCN(C(=O)C3CCCCC3)C2)on1` (centres undefined): the Potency entry is “inactive”. With `C[C@H]1CN([C@@H](C)CO)C(=O)CCCn2cc(nn2)CO[C@@H]1CN(C)S(=O)(=O)c1cccc(C#N)c1` the entry was “inactive”.

As to `Cc1cc(NC(=O)COn2nnc3ccccc32)no1`, the Potency entry is “inactive”. Consider `Cc1ccc(-n2c(SCC(=O)N3CCC(C(=O)O)CC3)nc3ccccc3c2=O)cc1C`, for which the Potency result was “inactive”. For the compound `Nc1ccc(-n2nncc2-c2ccco2)cc1`, the Potency entry was “inactive”.

`COc1cccc(OCCn2c(-c3ccc(Br)cc3)nc3ccccc3c2=O)c1`: the Potency entry was “inactive”.

In the case of `Cn1cc(S(=O)(=O)NC(c2ccccc2)c2ccccc2)c(=O)n(C)c1=O`, the Potency entry is “inactive”. With `O=C(Nc1cccc(-c2cccc(Cl)c2)c1)C1CCN(C2CCC2)CC1`, the Potency was 23.1 µM (active). Then `COCCNc1ncnc2c1ncn2[C@H]1CN(CCN2CCOCC2)C[C@@H](CO)O1`, with “inactive”.

Regarding `COC(=O)c1cccc(NC(=O)c2cccc(N3C(=O)CCC3=O)c2)c1`, the Potency result is “inactive”. Then `NS(=O)(=O)c1ccc(CCNC(=O)c2ccc(Cl)cc2[N+](=O)[O-])cc1`, with “inactive”. Then `O=C(Nc1ccc(Cl)cc1)c1cnn2c1NC(=C1CC1)C=C2C(F)F`, with “inactive”. Then `CN(C)S(=O)(=O)c1ccc(N2CCCC2)c(C(=O)NCc2ccccc2)c1`, with “inactive”. For the compound `Nc1cccc(CCc2nc3ccccc3[nH]2)c1`, the Potency result was “inactive”. With `CCC(c1nnnn1Cc1ccco1)N(Cc1cc2cc(OC)ccc2[nH]c1=O)C1CCCCC1` (centres undefined) the figure was 23.1 µM (active).

With `CCOC(=O)C1CCCN(C(=O)c2cncc(Br)c2)C1` (centres undefined), the Potency entry is “inactive”. Then `CN(Cc1ccccc1)C(=O)COC(=O)/C=C/c1ccc2c(c1)OCO2`, with “inactive”; and `CSCCC(NC(=O)c1ccco1)C(=O)Nc1cc(C)ccn1` (centres undefined), with “inactive”. With `CCCCNC(=O)N1CCN(S(C)(=O)=O)CC1` the entry was “inactive”; with `CC(C)NC(=O)Nc1cccc2c1O[C@H](CN(C)S(=O)(=O)c1cccs1)[C@@H](C)CN([C@H](C)CO)C2=O`, “inactive”; with `CC1CN(CC(=O)NC(C)c2ccccc2)CC(C)O1` (centres undefined), “inactive”.

For `O=C(COc1ccc(S(=O)(=O)N2CCCC2)cc1[N+](=O)[O-])N1CCCCC1`, the Potency entry is “inactive”.

For `CCN1CCN(c2ccc(/C=C/c3ccnc4ccccc34)cc2)CC1`, the Potency is 17.8 µM (active). With `CCC1=NN2C(=N)/C(=C/c3cc(C)n(-c4ccccc4)c3C)C(=O)N=C2S1` the entry was “inactive”.
